The structures appear in SMILES notation. Several values for one entry are separate records, joined by “and”; a condition that tells them apart may be missing. Identical values can stand only once. Records with an inconclusive call do not appear. Unmarked numbers belong to inactive results. Activity calls are given as the source filed them. Calls come from the whole dose curve; as a rule, active = well fitted curve in the direction sought with a large enough effect; inconclusive = small, poorly fitted or top-dose-only effect, or another doubt; inactive = no such curve, though single readings can be large; an effect the other way counts as inactive or inconclusive.

One assay concerns CRL-7250. As to the kind of experiment: Cytotoxic Profiling of Annotated Libraries Using Quantitative High-Throughput Screening (AID 1296008). Note: nearly all actives have a fitted effect of over 60% in size. The note with it: Five cell lines viability, CellTiter-Glo ATP luminescence, 48-72 h; max response: stronger effect = lower value. In a few lines:
(§1)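 Compounds were pin-transferred onto cells and incubated 48 or 72 hr at 37 degree Celsius, 95% humidity. CellTiter-Glo was added, plates sat 10 min at room temperature, then ATP-coupled luminescence was imaged as the viability read-out.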

Assay [1] relates to HaCat. The assay is described as above. The note with it: Five cell lines viability, CellTiter-Glo ATP luminescence, 48-72 h; max response: stronger effect = lower value. In a few lines: as §1
The test system of another assay is KB-3-1. The description is as above. As to conditions: Five cell lines viability, CellTiter-Glo ATP luminescence, 48-72 h; max response: stronger effect = lower value. An outline of the steps:
as §1

Assay [2] has as its system NIH3T3. The description is as above. As to conditions: Five cell lines viability, CellTiter-Glo ATP luminescence, 48-72 h; max response: stronger effect = lower value. An outline of the steps: as §1
For assay [3], the system named is HACAT. The assay can be described thus: qHTS assay to identify novel small-molecules to repurpose for Merkel cell carcinoma treatment (AID 1296009). Note: nearly all actives have a fitted effect of over 60% in size. As to conditions: MCC and control cell lines, CellTiter-Glo viability, 72 h; at 44.8 µM (top of the series) unless noted. An outline of the steps: (§2)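 Luminescence from CellTiter-Glo, read 10 min after addition at room temperature, reported viability following a 72 hr, 37 degree celsius treatment with NPC or MIPE compounds in titration; values normalized to plate controls.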

The next assay concerns MCC-13. Described as above. As to conditions: MCC and control cell lines, CellTiter-Glo viability, 72 h; series mostly up to 46 µM. In a few lines:
as §2

For a further assay, the system named is MCC-26. The description is as above. As to conditions: MCC and control cell lines, CellTiter-Glo viability, 72 h; series mostly up to 46 µM. In a few lines: as §2
A further assay deals with MKL-1. Described as above. The note with it: MCC and control cell lines, CellTiter-Glo viability, 72 h; series mostly up to 46 µM. An outline of the steps: as §2
The test system of the next assay is MKL-2. The description is as above. The note with it: MCC and control cell lines, CellTiter-Glo viability, 72 h; series mostly up to 46 µM. An outline of the steps:
as §2

Assay [4] has as its system NIH3T3. The description is as above. The note with it: MCC and control cell lines, CellTiter-Glo viability, 72 h; at 44.8 µM (top of the series) unless noted. An outline of the steps: as §2
The subject of a further assay is UISO. Described as above. The note with it: MCC and control cell lines, CellTiter-Glo viability, 72 h; series mostly up to 46 µM. In a few lines:
as §2

The subject of a further assay is WaGa. The description is as above. The note with it: MCC and control cell lines, CellTiter-Glo viability, 72 h; series mostly up to 46 µM. An outline of the steps:
as §2

A further assay concerns C33A. As to the kind of experiment: Primary qHTS to identify gynecologic anti-cancer compounds using libraries of approved drugs and bioactive compounds (AID 1345084). Note: nearly all actives have a fitted effect of over 55% in size. The note with it: Gynecologic cancer cell panel viability, ATPlite luminescence, 48 h; series mostly up to 57.5 µM. In a few lines:
(§3)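 Cells, 1,000 per well, plated 16 h, then exposed 48 h at 37 C to compounds. Viability by ATPlite luminescence after 15 min at room temperature.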

A further assay has as its system CASKI. The description is as above. As to conditions: Gynecologic cancer cell panel viability, ATPlite luminescence, 48 h; series mostly up to 57.5 µM. In a few lines: as §3
The test system of a further assay is Es-2. Described as above. The note with it: Gynecologic cancer cell panel viability, ATPlite luminescence, 48 h; series mostly up to 57.5 µM. In a few lines:
as §3

A further assay has as its system HeLa. Described as above. The note with it: Gynecologic cancer cell panel viability, ATPlite luminescence, 48 h; series mostly up to 57.5 µM. An outline of the steps:
as §3

In the next assay the test system is HEK293. The assay can be described thus: Cytotoxic Profiling of Annotated Libraries Using Quantitative High-Throughput Screening (AID 1296008). Note: nearly all actives have a fitted effect of over 60% in size. As to conditions: Five cell lines viability, CellTiter-Glo ATP luminescence, 48-72 h; max response: stronger effect = lower value. In a few lines:
as §1

A further assay relates to HEK293T. The assay can be described thus: qHTS assay to identify novel small-molecules to repurpose for Merkel cell carcinoma treatment (AID 1296009). Note: nearly all actives have a fitted effect of over 60% in size. The note with it: MCC and control cell lines, CellTiter-Glo viability, 72 h; at 44.8 µM (top of the series). An outline of the steps:
as §2

For another assay, the system named is CAOV3. As to the kind of experiment: Primary qHTS to identify gynecologic anti-cancer compounds using libraries of approved drugs and bioactive compounds (AID 1345084). Note: nearly all actives have a fitted effect of over 55% in size. The note with it: Gynecologic cancer cell panel viability, ATPlite luminescence, 48 h; series mostly up to 57.5 µM. In a few lines:
as §3
% is set by controls: 0 for no effect and ±100 for the full control effect; potency is the fitted concentration of half-maximal effect.

For `CCC1(CC)C(=O)NC(=O)NC1=O`, the max response in the assay with CRL-7250 was -2.88%; in the assay on KB-3-1, -1.45%. The outcome in the assay with HaCat [1], in the assay with NIH3T3 [2], in the assay with HACAT [3] and with NIH3T3 [4] was inactive. Further, the Potency result in the assay on MCC-13, in the assay with MCC-26, in the assay with MKL-1, in the assay with MKL-2, in the assay with UISO and with WaGa was “inactive” each time. The Potency result in the assay with C33A, with CASKI, in the assay with Es-2 and in the assay with HeLa was “inactive” throughout.
In the case of `CC(CC(C(N)=O)(c1ccccc1)c1ccccc1)N(C)C` (configuration not stated), the max response was -1.58% in the assay on CRL-7250 and -10.9% with HaCat [1]. The result in the assay on HEK293, in the assay with NIH3T3 [2], in the assay on HEK293T and in the assay with NIH3T3 [4] was inactive. For the same compound, the Potency result with MCC-13, in the assay with MCC-26, in the assay on MKL-1, with MKL-2, in the assay on UISO and with WaGa was “inactive” in each case. Moreover, the Potency entry with C33A, with CAOV3, in the assay on CASKI, in the assay with Es-2 and in the assay with HeLa was “inactive” in each case.
On to `CCO[C@H]1O[C@@H]2OC3(C)CC[C@H]4[C@H](C)CC[C@@H]([C@H]1C)[C@@]24OO3`, for which the values for the max response in the assay with CRL-7250, in the assay with HaCat [1] and in the assay with NIH3T3 [2] were 3.38%, -19.4% and 0.769%, respectively. Moreover, the Potency is 5.96 µM (active) in the assay on HEK293 and 18.8 µM (active) in the assay with WaGa. The Potency result in the assay on MCC-13, in the assay with MCC-26, in the assay with MKL-1, with C33A, with CAOV3 and in the assay on CASKI was “inactive” in each case. Further, the Potency result with Es-2 and with HeLa was “inactive” throughout.
On to `O=C(CCCCl)c1ccc(F)cc1`, for which the results for the max response in the assay on CRL-7250, in the assay with HaCat [1] and in the assay on NIH3T3 [2] were 0.989%, 4.12% and -0.659%, respectively. Further, the compound was classed as inactive with HEK293 and in the assay on HEK293T. Further, the Potency result with MCC-13, in the assay with MCC-26, with MKL-1, in the assay on MKL-2, in the assay on UISO and with WaGa was “inactive” in each case. In addition, the Potency result with C33A, in the assay with CASKI, in the assay with Es-2 and in the assay with HeLa was “inactive” throughout.
Consider `CN(C)C(=S)SSC(=S)N(C)C`, for which the Potency in the assay on CRL-7250 is 0.75 µM (active); with HEK293, 0.944 µM (active); in the assay on NIH3T3 [2], 0.422 µM (active); with MCC-26, 0.299 µM (active); with MKL-1, 0.596 µM (active); in the assay on MKL-2, 0.596 µM (active). The Potency in the assay with UISO is 0.211 µM (active); in the assay with WaGa, 0.668 µM (active); with C33A, 1.26 µM (active). The max response in the assay on KB-3-1 is -0.0008%. For the same compound, the Potency result in the assay on CASKI and in the assay with HeLa was “inactive” in each case.
For `Cc1ccc([N+](=O)[O-])[c]2c1[O][Hg]2`, the Potency was 1.5 µM (active) with CRL-7250; 1.06 µM (active) in the assay with HEK293; 6.68 µM (active) in the assay on HaCat [1]; 4.22 µM (active) in the assay with NIH3T3 [2]; 2.11 µM (active) with MCC-13; 1.88 µM (active) in the assay on MCC-26. Further, the Potency is 0.133 µM (active) with MKL-1; 0.0422 µM (active) in the assay on MKL-2; 0.335 µM (active) with UISO; 0.335 µM (active) in the assay on WaGa; 4.47 µM (active) in the assay on C33A; 6.31 µM (active) with CAOV3. For the same compound, the Potency was 7.94 µM (active) with CASKI, 5.62 µM (active) in the assay on Es-2 and 20 µM (active) in the assay on HeLa.
On to `CC[n+]1c(-c2ccccc2)c2cc(N)ccc2c2ccc(N)cc21`, for which the Potency in the assay on CRL-7250 is 6.68 µM (active); in the assay on HEK293, 0.596 µM (active); with KB-3-1 it was 8.2 µM (active) and 23.1 µM (active); in the assay on MKL-1, 0.668 µM (active); in the assay with MKL-2, 0.944 µM (active); in the assay with UISO it was 7.5 µM (active). The values for the Potency with WaGa, in the assay with C33A and in the assay with CASKI were 0.75 µM (active), 1.12 µM (active) and 20 µM (active), respectively.
